The source of these data is the supplement of paper PMC12067926.

Common to all, as to assay: relative growth (AUC of 72 h growth curve relative to DMSO control, dAUC) (ratio); higher = more growth (less inhibition), active = hit call of the paper
Common to all, as to settings: 20 µM

Compound in assay [1]: C=CCOC(Cn1ccnc1)c1ccc(Cl)cc1Cl
The method in brief: (§1)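 Cultures grown to carrying capacity in Luria–Bertani medium, drawn from Icelandic stream sediment and Silwood Park soil isolates and whole sediment communities, were diluted 1:100 into 96-well plates with each chemical at 20 µM (1% DMSO) and read at A600 hourly for 72 h. The spline-integrated area under the growth curve, divided by the mean of the DMSO controls, is reported as relative growth (dAUC). Values are means of three biological replicates.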

Compound in assay [2]: CC(=O)CC(c1ccccc1)c1c(O)c2ccccc2oc1=O
In a few lines: as §1

Compound in assay [3]: CC1COc2ccccc2N1C(=O)C(Cl)Cl
The method in brief: as §1

Compound in assay [4]: CCCCC(CC)CN1C(=O)[C@@H]2[C@H](C1=O)[C@@H]1C=C[C@H]2C1 (mixture of isomers)
The method in brief:
as §1

Compound in assay [5]: CCCCCCCCc1c(CC)nc2ncnn2c1N
The method in brief: as §1

Compound in assay [6]: CCCCOCCOCCOCc1cc2c(cc1CCC)OCO2
In a few lines: as §1

Compound in assay [7]: CCCOC(=O)NCCCN(C)C
In a few lines:
as §1

Compound in assay [8]: COC(=O)c1csc(C)c1S(=O)(=O)NC(=O)n1nc(OC)n(C)c1=O
In a few lines:
as §1

Compound in assay [9]: Cc1ccc(C(C)NC(=O)[C@@H](NC(=O)OC(C)C)C(C)C)cc1
The method in brief:
as §1

Compound in assay [10]: Cc1nn(C)c(Oc2ccccc2)c1/C=N/OCc1ccc(C(=O)OC(C)(C)C)cc1
The method in brief:
as §1

Compound in assay [11]: Cn1cc(C(=O)Nc2ccc(F)cc2-c2ccc(Cl)c(Cl)c2)c(C(F)F)n1
The method in brief: as §1

Compound in assay [12]: Cn1cc(C(=O)Nc2ccccc2-c2cc(F)c(F)c(F)c2)c(C(F)F)n1
In a few lines: as §1

Compound in assay [13]: O=C(NCc1ncc(C(F)(F)F)cc1Cl)c1c(Cl)cccc1Cl
The method in brief: as §1

Compound in assay [14]: Oc1c(Cl)cc(Cl)c(Cl)c1Cc1c(O)c(Cl)cc(Cl)c1Cl
The method in brief:
as §1

Compound in assay [15]: S=C([S-])NCCNC(=S)[S-].S=C([S-])NCCNC(=S)[S-].[Mn+2].[Zn+2]
The method in brief:
as §1

Compound in assay [16]: c1ccc2[nH]c(-c3cscn3)nc2c1
In a few lines: as §1

A number with no mark means an inactive call.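 How the source made its calls: active = growth AUC significantly below the DMSO wells by Dunnett test; inactive = the rest.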

As to Pseudomonas 4 (Pseudomonas peli), the relative growth is 0.952 in assay [1]; 0.978 in assay [2]; 0.938 in assay [3]; 0.959 in assay [4]; 0.99 in assay [5]; 0.961 in assay [6]. The relative growth in assay [7] was 0.995; in assay [8], 1.03; in assay [9], 0.968; in [10], 1.01; in assay [11] it was 0.979; in assay [12] it was 0.992. The relative growth is 0.981 in assay [13], 0.00176 (active) in [14], 0.927 in assay [15] and 0.928 in assay [16].

Turning to Community 9, the relative growth in assay [1] was 0.764; in assay [2] it was 0.985; in assay [3], 1.02; in assay [4] it was 0.846; in [5], 1.02; in assay [6] it was 0.906. For the same target, the relative growth in assay [7] is 1; in assay [8] it was 1.1; in assay [9] it was 0.905; in assay [10] it was 0.906; in assay [11], 0.839; in [12], 1.05. Also, the relative growth was 1.03 in assay [13], 0.306 (active) in assay [14], 1.03 in assay [15] and 0.911 in [16].

Take Hymenobacter 1 (Hymenobacter glaciei): the relative growth in assay [1] is 0.768; in [2], 1.08; in [3], 0.952; in assay [4] it was 0.932; in [5] it was 1.05; in assay [6], 0.845. Moreover, the relative growth is 1.07 in [7]; 1.08 in [8]; 0.999 in [9]; 1.06 in [10]; 0.927 in assay [11]; 0.91 in assay [12]. The relative growth was 1 in assay [13], 0.00356 (active) in [14], 0.998 in assay [15] and 0.917 in assay [16].

Consider Aeromonas 1 (Aeromonas sp. AE235), for which the relative growth in assay [1] was 0.944; in [2], 0.96; in assay [3], 0.999; in [4], 0.966; in [5], 0.969; in assay [6], 0.979. Also, the relative growth is 0.944 in [7]; 1.04 in assay [8]; 0.959 in [9]; 1.02 in assay [10]; 0.985 in [11]; 1.03 in [12]. Moreover, the relative growth in assay [13] was 0.991; in assay [14], 0.000683 (active); in [15], 0.955; in [16], 0.952.

As to Pseudomonas 5 (Pseudomonas baetica), the relative growth in [1] was 0.962; in assay [2] it was 1.03; in assay [3], 1.08; in assay [4], 0.989; in assay [5], 1; in assay [6], 1.01. Also, the relative growth in [7] is 0.994; in [8], 1.04; in assay [9], 1.02; in assay [10] it was 1.05; in [11] it was 0.995; in assay [12] it was 1.05. The relative growth in assay [13] is 1.05; in [14], 0.501 (active); in assay [15], 1.03; in [16], 0.951.

For the target Community 7, the relative growth in assay [1] was 0.922; in [2], 1.03; in assay [3], 0.994; in [4] it was 0.872; in assay [5], 1.03; in assay [6], 1.04. For the same target, the relative growth in assay [7] is 1.12; in assay [8] it was 1.02; in [9], 1.08; in [10], 1; in assay [11], 1.06; in [12] it was 1.05. The relative growth in [13] was 1.07; in [14], 0.468; in assay [15], 1.12; in assay [16], 1.03.

As to “Pseudomonas 2 (Pseudomonas vancouverensis)”, the relative growth was 0.914 in assay [1]; 1 in assay [2]; 0.989 in assay [3]; 1.01 in assay [4]; 0.969 in [5]; 0.974 in assay [6]. The relative growth is 0.987 in assay [7]; 1.02 in assay [8]; 0.996 in assay [9]; 1.11 in assay [10]; 0.967 in assay [11]; 1.01 in assay [12]. Further, the relative growth was 0.98 in [13], 0.0738 (active) in assay [14], 0.947 in [15] and 0.959 in assay [16].

Take Community 4: the relative growth in assay [1] is 0.814; in assay [2] it was 0.952; in assay [3] it was 0.85; in assay [4], 0.807; in assay [5], 0.98; in assay [6], 0.824. The relative growth in assay [7] was 0.992; in assay [8] it was 1.09; in assay [9] it was 0.867; in assay [10], 1.11; in assay [11], 0.837; in assay [12], 1.1. In addition, the relative growth in assay [13] is 0.943; in assay [14] it was 0.435 (active); in assay [15] it was 1.13; in [16], 0.997.
